Source: PubChem
RORg inh – inhibitors of mouse ROR gamma transcriptional activity; P51450; 310,000 compounds, 5.4% hits; Drosophila S2 Gal4-RORgamma UAS-luciferase reporter, 20 h; Potency, µM (titrated, usually from 53.6 µM), for the others: top-dose activity change, negative = inhibition, usual class: inhibitors; further: potency means the concentration at half of the fitted maximal effect; on the % scale 0 is the no-effect control and ±100 the full control effect; nearly all actives have a fitted effect of over 60% in size
Target sequence (P51450 whole entry, looked up, the tested form may be a part): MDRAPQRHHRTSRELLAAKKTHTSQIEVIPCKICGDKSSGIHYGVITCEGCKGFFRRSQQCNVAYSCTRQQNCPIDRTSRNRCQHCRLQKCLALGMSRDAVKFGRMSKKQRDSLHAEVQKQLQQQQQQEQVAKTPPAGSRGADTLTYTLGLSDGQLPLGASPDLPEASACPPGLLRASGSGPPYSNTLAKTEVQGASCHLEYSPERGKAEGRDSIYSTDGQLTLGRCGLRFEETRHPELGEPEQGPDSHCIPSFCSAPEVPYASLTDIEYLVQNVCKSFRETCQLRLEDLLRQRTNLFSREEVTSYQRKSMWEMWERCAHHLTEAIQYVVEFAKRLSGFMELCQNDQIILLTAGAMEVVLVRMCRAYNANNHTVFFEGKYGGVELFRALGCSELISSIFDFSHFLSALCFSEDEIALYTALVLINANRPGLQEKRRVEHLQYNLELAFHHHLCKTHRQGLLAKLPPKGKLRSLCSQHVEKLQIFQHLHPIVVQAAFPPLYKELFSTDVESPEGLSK
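A Gal4/UAS one-hybrid system in insect cells: metallothionein-promoter Gal4–ROR gamma fusion plus Photinus luciferase reporter. Copper sulfate 700 uM final, 20 hr ambient incubation, luminescent detection after 10 min with reagent.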
MCF10A rereplic – inducers of DNA re-replication in MCF 10A breast cells. MCF 10A DNA re-replication, Hoechst nuclear intensity, 48 h. Potency, µM (titrated, usually from 46.1 µM), for the others: at the top dose activity, positive = re-replication, usual class: activators. 350,000 compounds, 2.9% hits. AID 624296; further: potency means the concentration at half of the fitted maximal effect; % of control where 0% means no effect; nearly all actives have a fitted effect of over 50% in size
VP16 counter – Gal4-VP16 reporter inhibition counter-screen. Drosophila S2 Gal4-VP16 UAS-luciferase, luminescence, 20 h. Potency, µM (series often up to 53.6 µM), for inactives: at the highest dose activity, negative = inhibition, most hits filed as inhibitors. 310,000 compounds, 3.5% hits. AID 2546;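 further: Gal4-VP16 expression switched on by copper sulfate through the metallothionein promoter; potency means the concentration at half of the fitted maximal effect; on the % scale 0 is the no-effect control and ±100 the full control effect; nearly all actives have a fitted effect of over 50% in size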
SW480 rerep – DNA re-replication induction in SW480 cells. SW480 DNA re-replication, Hoechst DNA content imaging, 48 h. Potency, µM (doses to about 46.1 µM), inactives show top-dose re-replication activation, usual class: activators. 340,000 compounds, 1.8% hits; further: potency means the concentration at half of the fitted maximal effect; % of control where 0% means no effect; nearly all actives have a fitted effect of over 55% in size
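Quantitative HTS format with DMSO vehicle controls; 48 hr drug incubation at 37 C, then 40 min Hoechst staining and scanning imager measurement at 405 nm excitation.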
IL1B secr inh – blocks inflammasome-driven IL-1 beta release; AID 743279; 360,000 compounds, 4.7% hits; THP-1 LPS/ATP IL-1B secretion, AlphaLISA, 16 h; hits give low values; activity change, % at 57.5 µM; in the data active means activity change below about -50%; inconclusive means mostly about -30% to -49%; further: on the % scale 0 is the no-effect control and ±100 the full control effect
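Secreted IL-1B measured by AlphaLISA bead assay after 16 h compound exposure of THP-1 cells; compounds (final up to 57.5 uM) added 1 h before LPS (250 ng/mL) and ATP (1.25 mM) stimulation; lower signal means less secretion.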
Numbers without * were called inactive; ? = inconclusive; · = no result given; ! = repeats disagree; [ ] = remark or other dose. Rows were chosen to be rich in hits. Some 11% of all compounds tested hit in one or more screens of this group. Unless noted, the call rests on the fitted dose curve; in most records, active means well fitted curve in the direction sought with a large enough effect; inconclusive means small, poorly fitted or top-dose-only effect, or another doubt; inactive means no such curve, though single readings can be large; an effect the other way counts as inactive or inconclusive.

SMILES	RORg inh	MCF10A rereplic	VP16 counter	SW480 rerep	IL1B secr inh
CC(C)(C)c1csc(NC(=O)c2ccc(Cl)s2)n1	7.0%	?	-4.7%	?	-23.0
Cc1ccc(S(=O)(=O)N2C[C@@H](C)[C@]3(C2)[C@H](O)[C@H](OC(=O)Nc2cccs2)C[C@H]2C(=O)N(c4ccccc4)C(=O)[C@H]23)cc1	·	·	·	·	-109.1*
Cc1nnc(SCC(=O)N(CC(C)C)c2c(N)n(Cc3ccccc3)c(=O)[nH]c2=O)n1N	·	2.3%	·	1.3µM*	1.2
O=C(CCCSc1ccccc1)Nc1ccc(Cl)c(S(=O)(=O)N2CCOCC2)c1	·	13.7%	·	3.1%	-2.6
Cc1cccc(NC(=O)CCN2CCN(C/C=C/c3ccccc3)CC2)c1	0.4%	?	5.3%	?	-76.6*
O=C(O)CN1C(=O)/C(=C\c2cc(Br)ccc2OCc2ccccc2F)SC1=S	-7.3%	18.4µM*	-0.8%	-22.3%	22.6
O=C(CN1C(=O)c2ccccc2S1(=O)=O)c1ccc2c(c1)OCCO2	0.0251µM*	16.1%	0.562µM*	0.4%	-15.7
Cc1[nH]c2ccccc2c1C(c1ccccn1)N1CCC(C)CC1 (configuration not stated)	-12.3%	19.1%	-2.4%	15.2%	-106.6*
CN(C)c1ccc(NC(=O)CN2CCc3ccccc3C2)cc1	4.3%	-26.2%	23.9%	-11.2%	-10.7
CCCCOC(=O)c1ccc(NC(=O)c2nn(C)cc2Br)cc1	37.3%	7.2%	3.55µM*	-2.4%	?
O=C(O)c1ccc(/C=N/NC(=O)C(O)(c2ccccc2)c2ccccc2)cc1	·	-15.3%	·	?	-8.4
Oc1c(C=NCc2ccc(F)cc2)[nH]c2ccc(Br)c(Cl)c12	-33.3%	·	-1.6%	·	·
O=[N+]([O-])c1ccc(O)c(/C=N/Nc2ccccc2Cl)c1	?	?	?	-4.0%	-52.8*
COc1cc(OC)c(-c2sc(Nc3ccccc3)n[n+]2-c2ccc(F)cc2)cc1OC	-2.7%	1.6%	-1.6%	-5.2%	11.4
CC/C(=C/c1ccccc1)c1cccc2[nH]c3c(OC)cccc3c12	17.8%	20.6µM*	-3.6%	10.9%	4.0
Cc1ccc(-c2nnc(SCCC(=O)N3CCOCC3)o2)cc1	6.31µM*	7.2%	-4.4%	9.3%	-7.0
COc1ccccc1CNCC(O)Cn1c2ccccc2c2ccccc21 (configuration not stated)	?	?	?	?	-61.4*
O=C1C2C3C=CC(C3)C2C(=O)N1c1cccc2cccnc12 (configuration not stated)	11.8%	-2.3%	-0.7%	-0.2%	12.6
C=CCSC[C@@H]1Nc2cc(Cl)c(S(N)(=O)=O)cc2S(=O)(=O)N1	4.2%[16.9 µM]	·	-11.4%[17 µM]	·	·
Cc1ccccc1C(=O)NNC(=S)NC(=O)c1cccs1	7.94µM*	-14.4%	12.6µM*	5.7%	75.7
CC(=O)N1CCC2(CC1)CCN(c1ccccn1)CC2	8.2%	·	27.5%	·	·
CC(C)C[C@H](NC(=O)c1[nH]cnc1C(=O)Nc1ccc(CNC(=O)OC(C)(C)C)cc1)C(=O)OC(C)(C)C	3.16µM*	?	8.91µM*	4.4%	?
CC(C)CN1C(=O)c2ccc(C(=O)Nc3nccs3)cc2C1=O	8.91µM*	-0.9%	?	-6.1%	8.0
Nc1nc(CN2CCN(c3ccccc3F)CC2)nc(Nc2ccccc2)n1	?	4.6%	6.7%	-2.9%	-7.0
O=C(NC(=S)NCC1CCCO1)c1ccc([N+](=O)[O-])cc1 (configuration not stated)	12.6µM*	-6.5%	-93.1%	1.9%	22.2
SMILES	RORg inh	MCF10A rereplic	VP16 counter	SW480 rerep	IL1B secr inh
Cc1cnc(C2OCCO2)c2cccc([N+](=O)[O-])c12	·	·	·	·	-18.8
CC(C)Oc1ccc(C(=O)/C=C2/C(=O)Nc3ccccc32)cc1	10µM*	?	?	?	-100.3*
COCCN(Cc1cc2cc3c(cc2nc1Cl)OCO3)C(=O)Nc1ccc(F)cc1	?	-6.1%	1.2%[0.365 µM]	19.4%	-70.9*
O=C(O)c1ccc(N/N=C/C(Br)=C/c2ccccc2)cc1	8.91µM*	?	10µM*	?	-13.7
COc1ccc(-c2csc(NC(=O)c3ccco3)n2)cc1	?	12.7%	25.1%	0.5%[9.22 µM]	-26.3
Cc1cc(C(=O)N/N=C/c2c(C)nn(-c3ccccc3)c2C)n[nH]1	3.1%	3.3%	7.8%	-4.0%	-13.1
COc1ccc2nc(N3CCCCC3)c(C#N)cc2c1	-27.9%	16.4µM*	3.6%	?	13.6
O=C(Nc1nc2ccccc2s1)c1ccc(Cl)s1	8.91µM*	14.5%	-32.8%	-0.8%	-0.6
Cc1c(O)ccc(/C(Cc2ccc3ccccc3n2)=N\O)c1O	?	?	?	5.1%	-66.8*
COc1ccc(-c2noc(CN(C)CCC3CCCCO3)n2)cc1 (configuration not stated)	10.0%	-0.7%	-1.4%	-66.1%	6.6
O=C(COn1nnc2ccc(C(F)(F)F)cc21)Nc1nnc(-c2ccccc2)o1	7.08µM*	?	4.47µM*	-2.9%	11.0
C=CCSc1cc(C)nc2c(-c3ccc(Cl)cc3)c(C)nn12	20µM*	20.6µM*	?	?	-5.9
CN(c1ccc(C(=O)N2CCN(Cc3ccccc3)CC2)cc1)S(=O)(=O)c1ccccc1	35.7%	12.3%	-1.6%	-9.2%	?
COc1ccc(O)c(/C=N/NC(=O)CSc2nnc(C)n2-c2ccccc2)c1	7.94µM*	?	-29.4%	?	64.0
Cn1nc(-c2ccccc2)cc1NC(=O)c1ccc(Cl)cc1	·	11.5%	·	-3.7%	-15.0
Cc1ccc(NC(=O)Nc2ccccc2)cc1[N+](=O)[O-]	?	-0.6%	?	-5.2%	-14.1
COC(=O)C1CCN(C(=O)c2ccc(SC)cc2OC)CC1	1.4%[10 µM]	-2.5%	5.9%	-4.9%	-5.9
CCCCCC(=O)N/N=C/c1ccc([N+](=O)[O-])o1	-17.6%	28.5%	-27.0%	8.91µM*	20.7
CCOc1ccc(Br)cc1C1=CC(=O)C[C@H](c2ccc(OC)cc2)C1	·	2.91µM*	·	7.31µM*	68.5
Cn1c(=O)[nH]c(=O)c2c1nc(N1CCCCC1)n2C/C=N/Nc1ccc(C(=O)O)cc1	7.08µM*	2.2%	?	-12.0%	2.3
C[C@H](NC(=O)c1nc[nH]c1C(=O)NCc1ccccc1)C(=O)OCc1ccccc1	?	3.8%	-20.8%	1.1%	50.8
O=[N+]([O-])c1ccc(N/N=C/c2ccc(O)c(O)c2O)c(S(=O)(=O)N2CCOCC2)c1	-16.6%	-1.4%	0.6%	11.2%	5.0
O=C(NC(=S)Nc1cccc(NC(=S)NC(=O)c2ccccc2)c1)c1ccccc1	·	-23.0%	·	?	31.8
